Hit rate of the full screen: of about 53,000 sequences, about 3,700 (7%) were called active. This excerpt belongs to a sample that is enriched for actives. Values without a mark were called inactive.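 Rule for the calls: active = gene knockdowns whose robust z-score for IL-1 alpha signal is at least 2 or at most -2, so actives lie on both sides; inactive = the rest.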

This assay can be described thus: Components of the Cytosolic LPS Sensing Pathway: Gene Identification via Genome-wide siRNA Screen.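 Note: robust z of the log signal after scaling to non-targeting control siRNA wells of the plate.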 Particulars: RAW264.7 macrophages, IL-1a HTRF, actives lie on both sides, screened at 100 nM (by protocol), cells primed 5 h with Pam3CSK4 first. The method, boiled down: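 Mouse macrophage line RAW264.7 is transfected with siRNA (100 nM final), grown 48h, primed with TLR ligand Pam3CSK4 5 h and given intracellular LipidA 24 h. IL-1a in supernatant is read by HTRF and viability by luminescence.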
For GCUAAACACGCUGAAUAUUTT against Phf10, the z-score was 0.107.
The figure for GCUGGAACUUAGUGUUCAGTT against Kat6b is 1.45.
For GGGUUGUGGCUGCUACUAUTT against Pira2, the z-score is 2.18 (active).
With GGAGAAGCGGCAAAUGGAATT against Fam32a the figure was 0.429.
The figure for GGUUUCAAACUCUUGUAAUTT against Pgrmc1 is -0.139.
As for GGUGGAGAUCAAACCAGAGTT against Rps15, the z-score is 1.4.
On to GCCCUCCAACCUCGAUAACTT against Shisa7, for which the z-score was 2.9 (active).
With GGAGAAAUAGAUUCAGUGATT against Cep170 the figure was -0.839; with GCUUUAGAACAGAGGGUUATT against Scd4, 0.989; with GGCAACCUGCUGGUAAUCATT against Adrb3, 3.53 (active).
As for GGGCAUUGCCAGGAAUUAUTT against Lrp1b, the z-score was 1.31.
With GCGUGCUGGUUUUCUGAUUTT against Sbno2 the figure was 0.333; with GGCACAAUUGAGGAGCGUATT against Ino80, -1.27; with GGUGGUUACCAUAGCUGGUTT against Arid2, 1.67.
The figure for GGAAUGAGAAGAGAGGAUCTT against Rpp25 is -0.239.
GCUGUUAAGUAAUGACAGATT against Chst7: the z-score was 1.54.
The figure for GUGUGCUUGAUGGAGACCATT against Riiad1 is 2.25 (active); for CCUAAGGCAAUCCCUAUUGTT against Gprasp1 it is -0.424; for CCUGAAACAUUCAGUGUCUTT against Apool it is 0.293.
Regarding GGCUCAACCAAGAAAGGCUTT against 4930591A17Rik, the z-score is -1.28.
As for GGAAUUCAUUGCUAUUAUGTT against Cetn3, the z-score was 2.12 (active).
The figure for CGUGUUGUACUACGUAUAUTT against Abtb1 is -0.172; for GGCAACAGUACCAAAGACATT against Rps24 it is 0.483; for GGUACUGAUUACUCUGUAUTT against Mrps17 it is -0.388.
Regarding GGAAAUGAAGCUCAUGGAATT against Dcdc5, the z-score was -1.44.
As for GGAGUCAACACACAUCAAGTT against Zfp13, the z-score is 1.
Regarding CCACGUAUUGUUAGUAGAATT against Ei24, the z-score is 0.251.
The figure for GGGAAGAGAAAACUGGACUTT against Xrcc1 is 3.01 (active); for GCGAUGGUAUGUUGAAGGATT against 4930432E11Rik it is 0.639.
The figure for CCAGUUGUGCAAUCAACAATT against Fam98c is -0.367; for GGCUGUGCAUUAUAUCCUUTT against Lhfpl1 it is 1.2; for GCCCAAUCAAAAAAUGGUGTT against Zyx it is -0.0505.
As to GGUUUGGCAAACAUUUCAUTT against Akr1c20, the z-score is 2.02 (active).
Consider GUACGGCAACAUGACCCAGTT against Cd74, for which the z-score is 0.385.
For the sequence GGAGAGAGAUUUUCAAUAUTT against Gtdc1, the z-score is -0.41.
Regarding GGGCUACAGCAUGUAUGAGTT against Zc3h4, the z-score was 0.814.
With GGCCUGUGGUUAUGCUGUGTT against Cyp2b10 the figure was -0.716; with GCAUCUAACUACUUGGGCCTT against Hhip, 1.18; with GGUGAACCCUUUGAGGAAGTT against Gstt3, -0.42.
The figure for GGUCUUACGCAAAACGGUCTT against Csf1r is 2.86 (active); for “GGAGUUUUCUCGAAACUUCTT against Fate1” it is 0.993; for CCUCACAAAUAUACAGUUCTT against Pira2 it is 0.519.
The figure for GGUGUUUAUCGACAGGUACTT against Myo15 is 0.126.
Regarding GGCUUUCCUUACCAUAUAUTT against Trim7, the z-score is -0.675.
As for GGUAAAGGUAAACUUAUACTT against Vmn1r148, the z-score was -4.68 (active).
With GCUUCGAAGCAACAUCCGATT against Rims3 the figure was -0.00729; with GGUCUAUGCGAUGCUAUACTT against Sarm1, -0.508; with GCUAACAAGCUAGCAUUUATT against Ltv1, -1.17.
Turning to GGAACAGAUCUCUGAUAUATT against Sub1, the z-score is 0.564.
The figure for GGUGUUGAGUUCAAGUCUATT against Dennd11 is -0.468; for GGCUACAUGAGCUGGAGAATT against Insr it is 2.71 (active).
With GGAGCUAGCUAGAACAAGUTT against Slmap the figure was 1.58; with CCCAAGAUGGUAGCAGACATT against Tbxas1, -0.00814.
The figure for GGAAGCCACCUUAACAUUATT against Osgin1 is -0.814; for GGAAUGACAAGAUUAUUGUTT against Ercc3 it is 0.157.
Regarding GCUACUUUGACAUGCACACTT against Caly, the z-score was 2.1 (active).
As for GGGCUUAUUCUCAGUUCUGTT against Slc17a1, the z-score is -0.395.
Regarding GGGAUUUGAGCAUCUUUCCTT against Lrrc40, the z-score is 0.571.
With GGUUGUGCAAGAGUAUGAATT against Nphs2 the figure was 0.316.
As for CGAUAAUGAAAGUGACCAUTT against Uri1, the z-score was -0.0814.
For the sequence GCACAACCAAUUACGUGGCTT against Gpnmb, the z-score is -0.149.
The figure for GGCCCAUUUUGGUGUGCAUTT against Hyal3 is -2 (active).
As for GGAAAAAGCACCAUUGUGATT against Gnao1, the z-score was -0.819.
GCAUCUACUCCCUAUAGACTT against Nin: the z-score was 0.322.
With GGAACUGGCCAAUUACUACTT against Rdm1 the figure was -1.29.
With GGUUAAGACCUUAAACAGATT against Prl4a1 the figure was 0.0572.
GGUGUACAUGGACAUCAAGTT against Ppie: the z-score is 0.0171.
The figure for GACCCAGGCUCUGCUCUUUTT against Olfr1413 is 0.413; for CCUGGCAGUAAAAGAUUGCTT against Ndst3 it is 0.836.
